This test deals with T1, ETS1 (UniProt P14921).
T1 sequence: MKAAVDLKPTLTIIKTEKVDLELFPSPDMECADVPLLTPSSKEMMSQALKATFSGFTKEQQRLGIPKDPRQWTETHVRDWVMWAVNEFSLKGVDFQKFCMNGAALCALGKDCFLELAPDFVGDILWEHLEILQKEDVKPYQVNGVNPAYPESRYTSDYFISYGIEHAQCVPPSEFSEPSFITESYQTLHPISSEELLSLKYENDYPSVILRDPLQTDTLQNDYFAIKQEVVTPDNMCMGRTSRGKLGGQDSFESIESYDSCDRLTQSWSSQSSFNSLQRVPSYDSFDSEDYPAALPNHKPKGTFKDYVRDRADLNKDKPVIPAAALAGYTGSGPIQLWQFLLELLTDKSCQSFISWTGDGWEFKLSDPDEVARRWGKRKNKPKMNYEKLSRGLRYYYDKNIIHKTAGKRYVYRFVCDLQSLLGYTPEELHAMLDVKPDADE
Put plainly: ETS1 binding intensity (PBM fluorescence) in presence of RUNX1, normalised to ETS1-only experiment (arbitrary fluorescence units); higher = stronger binding. The note with it: ETS1 concentration 1 nM; RUNX1 concentration 25 nM.
As to TGCCCCCTCCCCCTTCCGCTGTGGCCACCGGCTTTG, the ETS1 binding intensity was 780. In the case of CGAAGGAGGAAGCTGCACAGGGTGTCTGTGGCTGGC, the ETS1 binding intensity amounted to 428. On to ATGACTTAGCAACATCCTGACAACCACTACATTGTC, for which the ETS1 binding intensity came to 420. For GCACCGTCCCAGCATCCGGACACCACAGCGGCCCTT, the ETS1 binding intensity is 530. The same measure for ACGCTGGAATCGCGGAAACCGCCGGTGCACGTTGGA: 627; for CACTTGTCCTTCCTGGCCTGCGGCCGCCACCACTTC: 372; for GTATTTATTTCCTCTTCGAAGAAATGCGGGGGTGCC: 438.

Regarding GCAGGAAACGCTTTCTTAACACTATGTGGGTGAGGT, the ETS1 binding intensity came out at 691. The same measure for CCTCCAGGAAGCGATAAGTGACTGTGGTGGAGAGAG: 620. Consider CCAGGCGTTTCCGGGTTCCCGCGGTCCCGTCCCCCA, for which the ETS1 binding intensity was found to be 1330. For the sequence GCATGTTCAAAAGGATGTGGGTGCTTACCTAGTGCC, the ETS1 binding intensity amounted to 1230. Turning to GGAACGGAGGCGGAAGGGGCCCTGCGGCGACGACGT, the ETS1 binding intensity is 1070. Take TGCTGTTTCCTCTGCTGCCGAAGCGGTTTCTTCCAC: the ETS1 binding intensity was 400. In the case of ACCTCTTCCGAGACCCAAAATGCGCGGTCTGGAGAG, the ETS1 binding intensity stood at 328.

For the sequence AATGGCGGGAAGTAAGAGGAATGTGGGCCTGACTGC, the ETS1 binding intensity was found to be 386. For the sequence CAGTCTCCTTCCGCGTCACCTCTGTGACCGCTGTGC, the ETS1 binding intensity worked out at 583.

AGGCGAAGGATGACTTCCTGCGGCACTACACAGTGT: the ETS1 binding intensity stood at 656.

For AACAGCTTTTGTCCAGGATGTGGCTTCATAGCCTTG, the ETS1 binding intensity turned out to be 2340. As to CTCGGAGCGGAACTACTAGGGTGGTTTCTCCTGAGG, the ETS1 binding intensity worked out at 336. In the case of CCACTCCCAGCTCCATCCTGTGGGTAGAACTCAGTG, the ETS1 binding intensity stood at 452. For GCTTACGTCACGTCCGGCGCCTGCGGCCCACCCCTC the value was 506. For CTCCGGGAACAGCGGAAAAGGGACCGCATGAACCTC the value was 1470. Take GTGACCCAATACTTCCTGCCACAATACTGAGAACTC: the ETS1 binding intensity is 702. Consider AATAAACAGGAAGGTCTCTTGGAGCTGTGGTCTTGG, for which the ETS1 binding intensity came out at 1110.

Turning to GTAGCCGGGTGTTCCGGAGCGCTGCGGGCAAAGCAG, the ETS1 binding intensity came out at 539. As to TGGCTTGAGCTCAGGAAGTTGTGGCTGCAGTAAGCT, the ETS1 binding intensity was 1970. As to GCAGCCAGGGTAGGAAGTGGTAAGACCTCCCTGTGA, the ETS1 binding intensity was found to be 1230.

For CCTCATTTCCGGGCTGTTTGCGCGCAAGCCCACATC, the ETS1 binding intensity amounted to 968.

For GTGCAGGCAATGAGGATGTTGTGGGGGAGACAGGGA, the ETS1 binding intensity amounted to 732. In the case of GTCGTGTTTGGCTTCCTGTGGGCACGCCTGCGTAGC, the ETS1 binding intensity was 516.

Turning to AACAGATCCTTCCTGGCCCCCACTAGCCACAGGTTT, the ETS1 binding intensity is 421.

Take CTCTTCTTCAGGGTTTCCTGTGGGTACACTGAGAAC: the ETS1 binding intensity came out at 602. The same measure for GGCGCCTCTTTCCGCCCCCGCCCACAATCGAGCGCA: 399. As for GCGCCATTTCCGCTGCGCAAGGCACCACAGGCCCTG, the ETS1 binding intensity came to 943. For TCTCTTCTCCCCATCCGCCCGAGACCACAGCCACTC the value was 507; for CTGCTTCGGCCCGGCTTCCGCCCACAGTCAACTGCC, 694; for GTCGTCAGCGTCTTCCTGTCAGCGGTCGGCAGAGCC, 562. Turning to CAGCCCTAGCGAGTTTCCTGCGGGGAAGGGCATTCC, the ETS1 binding intensity was 480. As for GGCCGGGGACGGAAGGCGGGCCCGCAGCAGATCCTG, the ETS1 binding intensity came out at 362. For AGCCAGGAAATCCGCACCTACACAGCCCAACCACAG the value was 435.

(Values after the supplement of paper PMC10681739.)
